Test [1] deals with CASKI. The test can be described thus: Primary qHTS to identify gynecologic anti-cancer compounds using libraries of approved drugs and bioactive compounds (AID 1345084). Note: nearly all actives have a fitted effect of over 55% in size. The conditions noted are these: Gynecologic cancer cell panel viability, ATPlite luminescence, 48 h; series mostly up to 57.5 µM. Summed up:
(§1)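 Cell viability after 48 h drug treatment, ATPlite luminescence readout; five doses.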
A general note: qHTS replaces the single test concentration by a dilution series.

The test system of test [2] is Es-2. The test is described as above. The conditions noted are these: Gynecologic cancer cell panel viability, ATPlite luminescence, 48 h; series mostly up to 57.5 µM. Summed up:
as §1

Test [3] deals with HeLa. The test is described as above. As to conditions: Gynecologic cancer cell panel viability, ATPlite luminescence, 48 h; series mostly up to 57.5 µM. Summed up:
as §1
In general terms: In ATP-based viability assays light output follows the ATP content of the culture.

Test [4] deals with Hek293T. The test is described as above. The conditions noted are these: Gynecologic cancer cell panel viability, ATPlite luminescence, 48 h, control line for the selectivity index; series mostly up to 57.5 µM. Summed up: as §1
Test [5] relates to SKOV3. The test is described as above. As to conditions: Gynecologic cancer cell panel viability, ATPlite luminescence, 48 h; series mostly up to 57.5 µM. Summed up:
as §1

Test [6] has as its system Tov112D. Described as above. As to conditions: Gynecologic cancer cell panel viability, ATPlite luminescence, 48 h; series mostly up to 57.5 µM. Summed up: as §1
Test [7] deals with JEG-3. The test is described as above. As to conditions: Gynecologic cancer cell panel viability, ATPlite luminescence, 48 h; series mostly up to 57.5 µM. Summed up: as §1
Test [8] deals with Tov-21-G. Described as above. The conditions noted are these: Gynecologic cancer cell panel viability, ATPlite luminescence, 48 h; series mostly up to 57.5 µM. Summed up: as §1
Test [9] concerns OV90. The description is as above. The conditions noted are these: Gynecologic cancer cell panel viability, ATPlite luminescence, 48 h; series mostly up to 57.5 µM. Summed up: as §1
The subject of test [10] is PA-1. The description is as above. As to conditions: Gynecologic cancer cell panel viability, ATPlite luminescence, 48 h; series mostly up to 57.5 µM. Summed up: as §1
A short description of test [11]: qHTS assay to identify inhibitors of the type 1 interferon - major histocompatibility complex class I in skeletal muscle: Counter screen cell viability and HiBit confirmation (AID 1347412). For all read-outs here: nearly all actives have a fitted effect of over 60% in size. As to conditions: iHSKM muscle cells + IFN-b, HiBiT or CellTiter-Glo, 24 h; for activity change, negative = inhibition: at 45.9 µM (top of the series). Summed up: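 CRISPR HLA-B*08:01-HiBit immortalized human myoblasts (C25cl48) stimulated with 4 ng/ml IFN-beta and compounds (12-point 1:3, top 46 uM final) for 24 h at 37 C. Duplicate plates read by HiBit lytic luminescence or CellTiter Glo ATP.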

Results filed as inconclusive are left out. Values without a mark were called inactive. Calls of active or inactive are those of the source. Calls come from the whole dose curve; as a rule, active = well fitted curve in the direction sought with a large enough effect; inconclusive = small, poorly fitted or top-dose-only effect, or another doubt; inactive = no such curve, though single readings can be large; an effect the other way counts as inactive or inconclusive.
% is set by controls: 0 for no effect and ±100 for the full control effect; potency is the fitted concentration of half-maximal effect.

For the compound `CNS(=O)(=O)c1ccccc1Nc1nc(Nc2ccc(N3CCN(C)CC3)cc2OC)ncc1Cl`, the Potency in test [1] is 7080 nM (active); in [2] it was 12600 nM (active); in test [3] it was 2000 nM (active); in test [4] it was 12600 nM (active); in [5], 3550 nM (active); in [6], 10000 nM (active).
For `COc1cc2ncnc(Nc3cccc(O)c3)c2cc1OC`, the Potency result in test [2], in test [3], in test [4], in test [7] and in test [6] was “inactive” each time. Also, in test [8], the Potency is 15800 nM (active).
Regarding `COc1ncc(Nc2ncc([C@H](C)N3CCN(S(C)(=O)=O)CC3)cc2-c2nc(C)nc(N)n2)cc1F`, the figures for the Potency in test [1], in [4] and in test [5] were 1000 nM (active), 794 nM (active) and 2820 nM (active), respectively. Also, the Potency result in [2], in test [9] and in [6] was “inactive” throughout.
As for `CCn1c(=O)c(-c2ccn[nH]2)cc2c(C)nc(N)nc21`, the Potency in [1] was 15800 nM (active); in test [3] it was 8910 nM (active); in test [4], 8910 nM (active); in [9], 14100 nM (active); in [5], 10000 nM (active). In addition, the Potency result in test [7] is “inactive”.
In the case of `CNC(=O)c1ccccc1Nc1nc(Nc2ccc(N3CCNCC3)cc2)ncc1Cl`, the Potency in [1] is 355 nM (active); in test [2], 2240 nM (active); in test [3], 39.8 nM (active); in test [4], 631 nM (active); in test [10] it was 316 nM (active); in test [8], 355 nM (active).
As for `Cn1nnc(-c2ccc(-c3ccc(N4C[C@H](COP(=O)(O)O)OC4=O)cc3F)cn2)n1`, the Potency in test [1] is 12600 nM (active); in [9], 20000 nM (active).
Consider `CCN1CCN(Cc2ccc(NC(=O)c3ccc(C)c(NC(=O)c4cncc(-c5cccs5)c4)c3)cc2C(F)(F)F)CC1`, for which the Potency in [1] was 10000 nM (active); in [2], 2820 nM (active); in test [7], 25100 nM (active); in test [9] it was 12600 nM (active); in [10] it was 1580 nM (active); in test [8], 1410 nM (active). In addition, the Potency in test [6] was 3550 nM (active); in test [11] (HiBiT) it was 5570 nM (active); in [11] (Viability) it was 12500 nM (active).
As for `CO[C@@H](C)Cn1c(=O)n(C)c2cnc3ccc(-c4cncc(C(C)(C)O)c4)cc3c21`, the Potency was 5010 nM (active) in test [1]; 6310 nM (active) in [3]; 562 nM (active) in test [4]; 31600 nM (active) in test [7]; 891 nM (active) in test [10].
In the case of `N#CC(c1ccnc(OCc2ccc(CN3CCOCC3)cc2)n1)c1nc2ccccc2s1` (centres undefined), the Potency result in [2], in test [3], in test [10] and in test [6] was “inactive” each time. In addition, the values for the Potency in [7], in test [9] and in test [5] were 10000 nM (active), 7940 nM (active) and 7940 nM (active), respectively.
Consider `Cn1cncc1C(N)(c1ccc(Cl)cc1)c1ccc2c(c1)c(-c1cccc(Cl)c1)cc(=O)n2C` (centres undefined), for which the Potency result in test [1], in [3] and in test [5] was “inactive” in each case. For the same compound, the activity change, negative = inhibition in [11] (Viability) is -22.3%.
For `CC(Oc1ccc2[nH]nc(/C=C/c3cnn(CCO)c3)c2c1)c1c(Cl)cncc1Cl` (centres undefined), the Potency was 20000 nM (active) in [2]; 1580 nM (active) in test [3]; 10000 nM (active) in [4]; 6310 nM (active) in [10]; 3550 nM (active) in test [8].
As to `CCC(C)C(=O)OC1CC(O)C23C4OCC5(C(O)CC2C1(C)C(O)O4)C3C(=O)CC1(C)C(c2ccoc2)CC2OC215` (centres undefined), the Potency entry in test [1] and in [7] was “inactive” throughout. Moreover, the results for the Potency in test [4], in test [9] and in [6] were 10000 nM (active), 1780 nM (active) and 11200 nM (active), respectively.
For the compound `COc1cccc(Nc2ncnn3ccc(CN4CC[C@@H](N)[C@H](O)C4)c23)c1`, the Potency result in test [1], in test [2], in test [3] and in test [7] was “inactive” in each case. Also, the Potency is 5620 nM (active) in test [8] and 6250 nM (active) in [11] (HiBiT).
With `COc1ccc(-c2ccc3c(N4CCOCC4)nc(N4CC(C)OC(C)C4)nc3n2)cc1CO` (centres undefined), the Potency in test [1] was 1120 nM (active); in test [4], 1580 nM (active); in [9], 2820 nM (active); in test [10], 2510 nM (active); in [5] it was 794 nM (active); in test [8], 1260 nM (active). Besides, the Potency entry in test [7] was “inactive”.
Consider `COc1ccc(CC2C(=O)NC(C)C(=O)N(C)C3Cc4ccc(cc4)Oc4cc(ccc4OC4OC(CO)C(O)C(O)C4O)CC(C(=O)NC(C)C(=O)NC(C)C(=O)N2C)N(C)C3=O)cc1` (centres undefined), for which the Potency in [1] was 631 nM (active); in test [2], 398 nM (active); in test [3], 2000 nM (active); in test [4], 158 nM (active); in test [5], 1410 nM (active); in test [8], 1260 nM (active). Besides, the Potency in test [6] was 501 nM (active).
As to `CC(=O)c1cc(C(=O)N[C@@H](C)Cn2ccc(-c3ccc(C#N)c(Cl)c3)n2)[nH]n1`, the Potency entry in [1], in [2], in test [3], in test [7], in test [10] and in test [8] was “inactive” throughout. Moreover, the Potency result in test [6] is “inactive”.
Consider `CNC(=O)c1ccccc1Nc1nc(Nc2ccc3c(c2OC)CCC[C@@H](N2CCN(CCO)CC2)C3)ncc1Cl`, for which the Potency in test [1] is 12600 nM (active); in test [9], 7940 nM (active); in [10], 10000 nM (active); in [8] it was 10000 nM (active).
With `Cc1ccc(NC(=O)Nc2cc(C(F)(F)F)ccc2F)cc1Nc1ccc2c(c1)NC(=O)/C2=C\c1ccc[nH]1`, the Potency result in test [1], in test [2], in test [3], in test [4], in test [7] and in test [9] was “inactive” each time. Moreover, the Potency result in test [10], in test [8] and in test [6] was “inactive” throughout. Also, the Potency in test [11] (HiBiT) was 31300 nM (active). The activity change, negative = inhibition in test [11] (Viability) was -28%.
Turning to `C=C(C)C(=O)O[C@H]1CC2=CC(C/C(C)=C\[C@H]3OC(=O)C(=C)[C@H]13)OC2=O` (some centres undefined), the Potency result in test [1], in test [3], in test [7], in test [9], in test [5] and in [6] was “inactive” in each case.
Turning to `CN(C)C1CCN(C(=O)c2ccc(NC(=O)Nc3ccc(-c4nc(N5CCOCC5)nc(N5CCOCC5)n4)cc3)cc2)CC1`, the Potency in test [1] was 282 nM (active); in test [3], 562 nM (active); in test [4] it was 398 nM (active).
On to `COc1cc2c(cc1OC)-c1[nH]nc(Nc3cccc(F)c3)c1C2`, for which the Potency was 891 nM (active) in [1]; 1410 nM (active) in test [2]; 562 nM (active) in [3]; 316 nM (active) in test [10]; 2240 nM (active) in test [8]; 282 nM (active) in [6].

The record behind these values is PubChem BioAssay (NCATS).
